Test results as given in the supplement of paper PMC8728848.
The sample as a whole holds a higher share of the strongest signals than the screen did.

How the values were obtained:
Test in all cases: glycan array binding signal (z-score within array); higher = stronger binding
Conditions in all cases: glycan notation: IUPAC condensed, linker removed
[1] = biological target: Fuc(a1-2)Gal(b1-4)Glc
Summary of the method: (§1)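 From the Consortium for Functional Glycomics database, 3228 arrays were curated, keeping only those whose protein sequence was available. Binding is given as a within-array Z-score averaged across arrays sharing a protein sequence and across linkers. Negative Z-scores can be read as non-binding.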

[2] = biological target: Fuc(a1-2)Gal(b1-4)GlcNAc
Summary of the method: as §1

[3] = biological target: Fuc(a1-2)Gal(b1-4)[Fuc(a1-3)]GlcNAc(b1-3)Gal(b1-4)[Fuc(a1-3)]GlcNAc(b1-3)Gal(b1-4)[Fuc(a1-3)]GlcNAc
Summary of the method: as §1

[4] = biological target: Fuc(a1-2)Gal(b1-4)[Fuc(a1-3)]GlcNAc(b1-3)GalNAc
Summary of the method: as §1

[5] = biological target: Fuc(a1-2)[Gal(a1-3)]Gal(b1-4)GlcNAc(b1-2)Man(a1-3)[Fuc(a1-2)[Gal(a1-3)]Gal(b1-4)GlcNAc(b1-2)Man(a1-6)]Man(b1-4)GlcNAc(b1-4)[Fuc(a1-6)]GlcNAc
Summary of the method: as §1

[6] = biological target: Fuc(a1-2)[Gal(a1-3)]Gal(b1-4)[Fuc(a1-3)]Glc
Summary of the method: as §1

[7] = biological target: Fuc(a1-2)[Gal(a1-3)]Gal(b1-4)[Fuc(a1-3)]GlcNAc
Summary of the method: as §1

[8] = biological target: Fuc(a1-2)[GalNAc(a1-3)]Gal(b1-3)GlcNAc(b1-6)GalNAc
Summary of the method: as §1

[9] = biological target: Fuc(a1-2)[GalNAc(a1-3)]Gal(b1-4)[Fuc(a1-3)]GlcNAc(b1-3)GalNAc
Summary of the method: as §1

[10] = biological target: Fuc(a1-2)[GalNAc(b1-3)]Gal
Summary of the method: as §1

[11] = biological target: Gal(a1-3)Gal(b1-3)GlcNAc(b1-2)Man(a1-3)[Gal(a1-3)Gal(b1-3)GlcNAc(b1-2)Man(a1-6)]Man(b1-4)GlcNAc(b1-4)GlcNAc
Summary of the method: as §1

[12] = biological target: Gal(a1-3)Gal(b1-3)[Fuc(a1-4)]GlcNAc(b1-2)Man(a1-3)[Gal(a1-3)Gal(b1-3)[Fuc(a1-4)]GlcNAc(b1-2)Man(a1-6)]Man(b1-4)GlcNAc(b1-4)GlcNAc
Summary of the method: as §1

[13] = biological target: Gal(a1-3)Gal(b1-4)GlcNAc
Summary of the method: as §1

[14] = biological target: Gal(b1-3)GlcNAc(b1-2)Man(a1-3)[GlcNAc(b1-4)][Gal(b1-3)GlcNAc(b1-2)Man(a1-6)]Man(b1-4)GlcNAc(b1-4)GlcNAc
Summary of the method: as §1

[15] = biological target: Gal(b1-3)GlcNAc(b1-3)Gal(b1-4)GlcNAc(b1-2)[Gal(b1-3)GlcNAc(b1-3)Gal(b1-4)GlcNAc(b1-6)]Man(a1-6)[Gal(b1-3)GlcNAc(b1-3)Gal(b1-4)GlcNAc(b1-2)Man(a1-3)]Man(b1-4)GlcNAc(b1-4)[Fuc(a1-6)]GlcNAc
Summary of the method: as §1

[16] = biological target: Gal(b1-4)GlcNAc(b1-2)Man(a1-3)[Gal(b1-4)GlcNAc(b1-2)Man(a1-6)]Man(b1-4)GlcNAc(b1-4)[Fuc(a1-6)]GlcNAc
Summary of the method: as §1

[17] = biological target: Gal(b1-4)GlcNAc(b1-3)Gal(b1-4)GlcNAc(b1-2)[Gal(b1-4)GlcNAc(b1-3)Gal(b1-4)GlcNAc(b1-6)]Man(a1-6)[Gal(b1-4)GlcNAc(b1-3)Gal(b1-4)GlcNAc(b1-2)Man(a1-3)]Man(b1-4)GlcNAc(b1-4)GlcNAc
Summary of the method: as §1

[18] = biological target: Gal(b1-4)GlcNAc(b1-3)Gal(b1-4)GlcNAc(b1-2)[Gal(b1-4)GlcNAc(b1-3)Gal(b1-4)GlcNAc(b1-6)]Man(a1-6)[Gal(b1-4)GlcNAc(b1-3)Gal(b1-4)GlcNAc(b1-2)Man(a1-3)]Man(b1-4)GlcNAc(b1-4)[Fuc(a1-6)]GlcNAc
Summary of the method: as §1

[19] = biological target: Gal(b1-4)GlcNAc(b1-3)Gal(b1-4)GlcNAc(b1-3)Gal(b1-4)GlcNAc(b1-3)Gal(b1-4)GlcNAc(b1-3)Gal(b1-4)GlcNAc(b1-2)[Gal(b1-4)GlcNAc(b1-3)Gal(b1-4)GlcNAc(b1-3)Gal(b1-4)GlcNAc(b1-3)Gal(b1-4)GlcNAc(b1-3)Gal(b1-4)GlcNAc(b1-6)]Man(a1-6)[Gal(b1-4)GlcNAc(b1-3)Gal(b1-4)GlcNAc(b1-3)Gal(b1-4)GlcNAc(b1-3)Gal(b1-4)GlcNAc(b1-3)Gal(b1-4)GlcNAc(b1-2)Man(a1-3)]Man(b1-4)GlcNAc(b1-4)[Fuc(a1-6)]GlcNAc
Summary of the method: as §1

[20] = biological target: Gal3S(b1-4)[Fuc(a1-3)]GlcNAc6S
Summary of the method: as §1

[21] = biological target: Gal6S(b1-4)Glc6S
Summary of the method: as §1

[22] = biological target: Glc(a1-6)Glc(a1-6)Glc(a1-6)Glc
Summary of the method: as §1

[23] = biological target: GlcA3S(b1-3)Gal(b1-4)GlcNAc(b1-3)Gal(b1-4)Glc
Summary of the method: as §1

[24] = biological target: GlcNAc(b1-2)Man(a1-3)[GlcNAc(b1-2)Man(a1-6)]Man(b1-4)GlcNAc(b1-4)[Fuc(a1-6)]GlcNAc
Summary of the method: as §1

B1: Nc3LysM (protein)
chain: QFTVPPDTTAEPNTIKTCTWWHVAGSGDSCTSIASTYGITSEQFARWDMETTDSPKNPSVATACKLTVGNSYCIENNFGQDDPPTPSISSSTLIGTATTSTTASTTTGNGISTPTPIQEGMETATTTTSSGNGITTPTPTQAGMETVGNCDRFHLVKSGDQCGTIASTYGITLANFYSWNPAVGTSCQSLWLDTYVCVRTIGFVPPKTTTTTTKKPTSTTSAGGVATPTPTQPGMETVSGCKKFHKGRGNVSTVASGDQCGTIATRYGISLANFYSWNPAVGSSCQTLWLDYYVCVGR
- glycan array binding signal (z-score) [1]: 0.401
- glycan array binding signal (z-score) [2]: -0.219
- glycan array binding signal (z-score) [3]: 0.172
- glycan array binding signal (z-score) [4]: -0.251
- glycan array binding signal (z-score) [5]: -0.173
- glycan array binding signal (z-score) [6]: 0.064
- glycan array binding signal (z-score) [7]: -0.157
- glycan array binding signal (z-score) [8]: -0.237
- glycan array binding signal (z-score) [9]: -0.076
- glycan array binding signal (z-score) [10]: -0.092
- glycan array binding signal (z-score) [11]: 0.295
- glycan array binding signal (z-score) [12]: 0.161
- glycan array binding signal (z-score) [13]: 0.019
- glycan array binding signal (z-score) [14]: 0.083
- glycan array binding signal (z-score) [15]: 0.304
- glycan array binding signal (z-score) [16]: -0.048
- glycan array binding signal (z-score) [17]: 0.008
- glycan array binding signal (z-score) [18]: -0.048
- glycan array binding signal (z-score) [19]: 0.342
- glycan array binding signal (z-score) [20]: 0.178
- glycan array binding signal (z-score) [21]: 0.307
- glycan array binding signal (z-score) [22]: 0.326
- glycan array binding signal (z-score) [23]: -0.126
- glycan array binding signal (z-score) [24]: 0.106
